AmpC inh no detg – AmpC beta-lactamase inhibition without detergent; P00811; AmpC nitrocefin hydrolysis, absorbance 480 nm, 0.0001% Triton; Potency, µM (top dose mostly 57.1 µM), for inactives: top-dose activity change, negative = inhibition, most hits filed as inhibitors; 330,000 tested, 0.52% active;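 note: plate controls were no compound for no effect and no enzyme for full effect; nearly all actives have a fitted effect of over 20% in size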
Target sequence (P00811 whole entry, looked up): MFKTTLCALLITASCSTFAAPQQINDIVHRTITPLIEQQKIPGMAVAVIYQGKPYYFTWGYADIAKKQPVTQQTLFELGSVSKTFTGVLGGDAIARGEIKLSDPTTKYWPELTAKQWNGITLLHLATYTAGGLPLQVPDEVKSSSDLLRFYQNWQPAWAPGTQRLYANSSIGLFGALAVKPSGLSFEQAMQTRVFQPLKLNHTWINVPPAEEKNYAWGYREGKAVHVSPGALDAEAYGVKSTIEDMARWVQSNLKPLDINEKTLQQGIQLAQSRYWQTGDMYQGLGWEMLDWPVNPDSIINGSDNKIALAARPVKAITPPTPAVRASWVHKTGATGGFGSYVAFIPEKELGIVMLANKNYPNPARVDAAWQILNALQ
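20 mM phosphate pH 7.0 + 0.01% (detergent screen) or 0.0001% Triton X-100; 5.3 nM AmpC reagent; cpd preinc 15 min RT; nitrocefin (800 uM stock) to start; A480 q20 s × 4 min; Activity was normalised to no-enzyme and no-compound control wells.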
Pf growth 96h – inhibits malaria parasite growth, 96 h; P. falciparum luciferase reporter growth, 96 h; Potency, µM (top dose mostly 28.7 µM), inactives show at the highest dose activity change, negative = inhibition, usual class: inhibitors; 320,000 tested, 6.9% active; AID 504834
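Delayed-death screen, second-generation endpoint: infected erythrocytes, 2% hematocrit, 0.05% parasitemia final; 96 hours at 37 C, 5% CO2; luciferase detection reagent; luminescence decrease equals reduced growth.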
AMA1 RON2 block – AMA1-RON2 (P. falciparum) interaction inhibition; AlphaScreen AMA1-biotinylated RON2 peptide binding; Potency, µM (doses to about 58.2 µM), inactives show at the top dose activity change, negative = inhibition, actives largely listed as inhibitors; 360,000 tested, 0.2% active;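 note: 0% = vehicle wells and -100% = peptide control; nearly all actives have a fitted effect of over 45% in size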
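AMA1 (3D7) with his tag at 25 nM final met compounds first, then biotinylated RON2 peptide at 25 nM; detection used donor plus acceptor beads, 10 µg/mL apiece, read by AlphaScreen after 30 min at room temperature.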
AmpC inh detg – blocks E. coli AmpC beta-lactamase in detergent assay | AmpC hydrolysis of nitrocefin, absorbance 480 nm, 0.01% Triton | Potency, µM (series often up to 114 µM), inactives show top-dose activity change, negative = inhibition, actives largely listed as inhibitors | 370,000 tested, 0.041% active | AID 485294 | P00811;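 note: 0% = no-compound wells and -100% = no-enzyme wells; nearly all actives have a fitted effect of over 25% in size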
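AmpC (5.3 nM in the dispensed reagent) in 20 mM phosphate pH 7.0 with 0.01% (detergent screen) or 0.0001% Triton X-100 was preincubated with compounds for 15 min at room temperature. Nitrocefin was then added from an 800 uM solution, and hydrolysis was followed at 480 nm.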
HCV inh – HCV inhibition; Huh7.5.1 HCVcc-Cre infection, luciferase reporter, 44 h; Potency, µM (highest dose often 41.8 µM), without a hit: at the top dose activity change, negative = inhibition, usual class: inhibitors; 340,000 tested, 3.4% active
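Infectious HCV cell culture screen: compound-treated cells (1,000/well, pre-plated 4 h) are infected with HCVcc-Cre at roughly 0.5 moi and grown 44 h. Infection is quantified by luciferase signal after 15 min substrate incubation at room temperature.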
Pf growth 48h – P. falciparum growth inhibition at 48 hours (one generation); P. falciparum luciferase growth in erythrocytes, 48 h; Potency, µM (titrated, usually from 28.7 µM), for inactives: top-dose activity change, negative = inhibition, hits mostly inhibitors; 310,000 tested, 5.9% active; AID 504832
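Here the parasites carry a stable luciferase gene and grow inside erythrocytes in Albumax-based RPMI medium with compound for one erythrocytic cycle. Activity is scored as loss of luminescent signal.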
The depositor's hits bear a star; ? = inconclusive; · = not tested or not shown; [ ] = dose if it differs, or a comment. In the library only some 11% were active in any assay of this set; here they are far more common. Calls come from the whole dose curve; as a rule, active = well fitted curve in the direction sought with a large enough effect; inconclusive = small, poorly fitted or top-dose-only effect, or another doubt; inactive = no such curve, though single readings can be large; an effect the other way counts as inactive or inconclusive. Unless noted, % is set by controls: 0 for no effect and ±100 for the full control effect; potency is the fitted concentration of half-maximal effect.

SMILES | AmpC inh no detg | Pf growth 96h | AMA1 RON2 block | AmpC inh detg | HCV inh | Pf growth 48h
Cc1cccc(OCCCC(=O)Nc2ccccc2C(F)(F)F)c1 | 7% | ? | 2% | -1% | 13% | -5%
CCN1CCN(Cc2ccc(NC(=O)c3ccc(C)c(NC(=O)c4cccc(-c5cn[nH]c(=O)c5)c4)c3)cc2C(F)(F)F)CC1 | 172% | 1.5µM* | -21% | ? | ? | 1.7µM*
Cc1cc(C)c(N2CCN(S(=O)(=O)N3CCCCCC3)CC2)c(C)c1 | 17% | · | -2% | -11% | -4% | 10µM*
CC1CCN(C(=O)c2ccc3c(c2)N(Cc2ccccc2)C(=O)c2ccccc2S3(=O)=O)CC1 | · | · | · | 3% | · | ·
CCOC(=O)N1CCC(N2Cc3cccc(C(=O)Nc4ccccc4OC)c3C2=O)CC1 | 156% | ? | -5% | 2% | -21% | 9.3µM*
Cc1ccccc1CN1C(=O)c2ccccc2Sc2ccc(C(=O)NC(C)c3ccccc3)cc21 (centres undefined) | · | · | · | -2% | · | ·
COc1cc(C(=O)OC(C)C(=O)NC2CCCCC2C)c([N+](=O)[O-])cc1OC (centres undefined) | 26% | 7% | -13% | -12% | -1% | -7%
Cc1cccc(NC(=O)CN2C(=O)CCn3nc(-c4cccn4C)cc32)c1C | · | · | · | -1% | · | ·
CCOc1ccccc1-n1c(CNc2ccc(F)cc2)nnc1SCC(=O)NCc1ccco1 | 17% | 5% | 12% | -9% | -8% | 12µM*
CCOc1ccc(C(=O)Nc2ncn[nH]2)cc1 | -4% | 2.1µM* | 89% | -1% | 15% | 19%
O=C(Nc1ccc(OCC(F)(F)C(F)F)c(C(F)(F)F)c1)c1ccccc1 | · | · | -8% | · | 10µM* | ·
O=C(COc1coc(CN2CCN(c3ccccc3)CC2)cc1=O)NC1CCCCC1 | 90% | ? | 6% | 0% | 1% | 12µM*
CSc1nc2ncc3c(n2n1)CC1c2ccccc2CCN1C3=O (centres undefined) | -12% | ? | 18% | -11% | 15% | ?
COc1cc(NC(=O)CN2C(=O)COc3ccc(S(=O)(=O)N4CCCC4)cc32)cc(OC)c1 | -46% | 0.41µM* | 0% | 2% | 2% | ?
COc1ccccc1Nc1nc(N2CCOCC2)nc(N2CCOCC2)n1 | 52% | 10µM* | -9% | -4% | ? | ?
O=C1NC(=O)C(=Cc2cc3c(cc2[N+](=O)[O-])OCO3)C(=O)N1 | ? | 0% | -11% | 50µM* | 1% | 21%
CCCCN1C[C@H](CO)Oc2cccc(F)c2S1(=O)=O | · | · | 13% | · | 0.56µM* | ·
COc1ccc(N2CCN(C3CCN(S(=O)(=O)c4ccc(F)cc4)CC3)CC2)cc1 | -8% | ? | 16% | ? | 4% | -8%
O=C1N=C(N2CCOCC2)S/C1=C/c1ccc(-c2ccccc2Cl)o1 | -6% | ? | -15% | -2% | ? | ?
CC(=O)n1cc([C@H]2C=C(C(=O)Nc3ccccc3)O[C@@H](OCc3ccc(CO)cc3)C2)c2ccccc21 | 50% | 12µM* | -12% | 5% | -15%[8.37 µM] | 8.3µM*
COc1ccc(C2N(S(=O)(=O)c3ccccc3)CCN2S(=O)(=O)c2ccc(C)cc2)cc1 (centres undefined) | -14% | 9.3µM* | -4% | 2% | -16% | ·
Cn1c(=O)c2c(nc(NCC3CCCC(CN)C3)n2Cc2ccc(Cl)cc2Cl)n(C)c1=O (centres undefined) | 85% | 2.9µM* | 0% | -2% | 11µM* | 2.9µM*
O=c1c2ccccc2nc(N2CCN(c3cccc(Cl)c3)CC2)n1-c1ccccc1 | · | · | · | -1% | · | ·
O=C(OCC(=O)N1CCCC1)c1ccccc1OCc1ccccc1 | 7% | 13% | 4% | 1% | 24% | 14%
Cc1ccc(/C=C2/CNC/C(=C/c3ccc(C)cc3)C2=O)cc1 | · | · | 2% | · | 8.9µM* | ·
SMILES | AmpC inh no detg | Pf growth 96h | AMA1 RON2 block | AmpC inh detg | HCV inh | Pf growth 48h
Cc1c(C)c2c(OCC(=O)N3CCC(O)CC3)cc3c(c2oc1=O)CCC(C)(C)O3 | 227% | 7.4µM* | -8% | -6% | ? | 13µM*
CCC(C)NC(=O)Cn1c(=O)n(-c2ccc(C)c(C)c2)c(=O)c2c(C)c(C(=O)N(CC)CC)sc21 (centres undefined) | · | · | · | -5% | · | ·
O=C(CN1CCN(c2ccc(Cl)cc2)CC1)NCc1ccccc1 | 85% | -6% | 21% | -1% | ? | 10%
Cc1cccc(C)c1NC(=O)CSc1nnc(Cc2ccccc2)o1 | -10% | 12µM* | -17% | -12% | 7% | -17%
CC(C)=CC(=O)Nc1cccc(S(=O)(=O)NC2=NCCCCC2)c1 | -17% | · | -5% | · | -1% | ·
CCCn1nc2ccccc2c1P(=N)(N1CCOCC1)N1CCOCC1 | -16% | 12µM* | -1% | -7% | 8% | 12%
COc1ccc(Cn2c(SCc3cc(C)ccc3C)nc3cc(OC)c(OC)cc3c2=N)cc1 | -14% | ? | -14% | 10% | 2.8µM* | 1.7µM*
C(#CCN1CCOCC1)COCC#Cc1ccccc1 | 8% | · | -13% | -2% | 2% | 30%
O=S(=O)(c1cccs1)N1CCC2(CC1)OCCO2 | -11% | 13µM* | 4% | 4% | 7% | ?
O=C(/C=C/c1ccccc1)c1ccc(NC2=NCCCS2)cc1 | 28µM* | -24% | -7% | ? | -3% | 27%
O=C1CC(c2ccccc2Oc2cccc(Cl)c2)C(n2cncn2)C(=O)C1C1NCCc2ccccc21 (centres undefined) | 72% | -14% | -1% | -6% | 12% | 0%
COc1ccc(NC(=O)Cn2c(=O)n(-c3ccc(C)cc3)c(=O)c3c2cnn3C)cc1 | · | · | · | 14% | · | ·
CCOC(=O)c1c(C)[nH]c(C(=O)NNC(=O)c2ccccc2F)c1C | -22% | · | 33% | · | ? | ·
CCCCSc1nc2sc3c(c2c(=O)n1-c1ccccc1C)CC(C)(C)OC3 | · | · | · | 0% | · | ·
COc1ccc2c(c1)O[C@H](c1ccc3c(c1)OCO3)[C@@H](OC(=O)N[C@H]1CCCc3ccccc31)C2=O | -36% | -6% | -2% | -12% | -28% | 29%
Cc1cc(C)c2nc(C)cc(Nc3ccc(C(=O)NCCO)cc3)c2c1 | -12% | 12µM* | -3% | 9% | -13% | 10µM*
COc1cc(C2c3c([nH]c(=O)[nH]c3=O)Nc3ccc4ccccc4c32)ccc1O (centres undefined) | -35% | 13% | -9% | 3% | 10µM* | -13%

Screens deposited in PubChem BioAssay by National Center for Advancing Translational Sciences (NCATS).
